# High-throughput results deposited in PubChem by Broad Institute.
# This excerpt belongs to a sample that is enriched for hits.
# NOMO-1 viab = NOMO-1 AML cell viability reduction, primary screen, STK33 inhibitor project, CellTiter-Glo luminescence. NOMO-1 AML viability, 72 h. inhibition, % (concentration not given with the values). 37,000 compounds, 7.5% hits; in the data active means inhibition above about 80%
# STK33 inh = STK33 kinase inhibitors, primary screen, biochemical, luminescence, ADP-Glo, MBP substrate | inhibition, % at 12.5 µM | AID 2322, 2010 | Serine/threonine-protein kinase 33 (Homo sapiens), Q9BYT3 | 27,000 compounds, 0.44% hits; in the data active means inhibition above about 20%
# mut p53 react = mutant p53 pathway re-activators, primary screen, cell-based, SW480, luciferase, single point, HTS; SW480 PUMA-promoter luciferase, p53 mutant reactivation; activation, % at 9.98 µM; 28,000 compounds, 1.5% hits; in the data active means activation above about 52%
# ID4 SMM = binders of human ID4 protein, primary screen, biochemical, small molecule microarray, single point; AID 624137, 2012; 31,000 compounds, 1.2% hits; Flag-ID4 binding, fluorescence F/B; calls only; call rule not given here;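 further: a binder raises fluorescence above local background on the spot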
# Target sequence (P47928 whole entry, looked up): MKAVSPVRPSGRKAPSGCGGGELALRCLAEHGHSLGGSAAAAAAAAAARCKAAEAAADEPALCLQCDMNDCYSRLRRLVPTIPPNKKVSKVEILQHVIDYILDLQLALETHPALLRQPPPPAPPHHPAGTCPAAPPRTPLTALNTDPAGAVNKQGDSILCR
# A number is an active result; – = inactive; · = no result given; + = active, no number; ! = not active in a repeat.
SMILES,NOMO-1 viab,STK33 inh,mut p53 react,ID4 SMM
CCOC(=O)c1cnc2c(OC)cccc2c1NC1CCCCC1,118,·,·,·
Cc1ccc(-c2nnc(SCC(=O)Nc3ccccc3F)n2C)cc1,–,–,60,–
CC(C)NC(=O)Nc1cccc2c1O[C@H](CN(C)Cc1ccc(C(=O)Nc3ccccc3N)cc1)[C@H](C)CN([C@@H](C)CO)C2=O,139,·,·,·
CCOC(=O)c1c(NC(=O)Cn2nc(C)c([N+](=O)[O-])c2C)sc2c1CCCC2,–,–,–,–
Cc1ccc(N(CC(O)Cn2c3ccccc3c3ccccc32)S(C)(=O)=O)c(C)c1 (stereo unspecified),90,–,–,–
CCCCC/C=C/C(=O)CCc1ccc(O)c(OC)c1,118,–,·,–
COc1ccc2cc(C(=O)NCc3ccco3)c(=O)oc2c1,–,–,74,–
C[C@@H]1CN([C@@H](C)CO)C(=O)c2cc(NC(=O)Nc3ccc4c(c3)OCO4)ccc2O[C@H]1CN(C)Cc1ccccc1,–,·,·,·
C[C@@H]1CN([C@@H](C)CO)C(=O)CCCn2nncc2CO[C@@H]1CN(C)C(=O)Nc1cccc(F)c1,·,–,·,·
C[C@H]1CN([C@@H](C)CO)C(=O)c2cc(NS(=O)(=O)c3ccc(Cl)cc3)ccc2O[C@@H]1CN(C)Cc1ccc(C(=O)Nc2ccccc2N)cc1,–,·,·,·
COC(=O)C1c2c(oc3cc(CO)cc(O)c3c2=O)C=CC1O (stereo unspecified),107.3,–,–,·
Cc1[nH]c2ccccc2c1C(=O)CCC(=O)O,·,–,–,+
COc1cc2oc(-c3ccc(O)c(O)c3)c(OC)c(=O)c2c(O)c1OC,·,–,–,·
C[C@@H]1CN([C@H](C)CO)C(=O)c2cc(NC(=O)Nc3ccccc3)ccc2O[C@H]1CN(C)Cc1ccc(-c2ccccc2)cc1,116,–,·,·
Cc1cc(C)nc(Nc2n[nH]c(-c3cccnc3)n2)n1,–,–,74,–
OCCN1CCN(CCCN2c3ccccc3Sc3ccc(C(F)(F)F)cc32)CC1,118.5!,–,·,·
c1ccc(N=C(Nc2ccccc2)Nc2ccccc2)cc1,89,·,·,·
C[C@H]1CN([C@@H](C)CO)C(=O)c2cc(NC(=O)Cc3cn(C)c4ccccc34)ccc2O[C@@H]1CN(C)Cc1ccc2c(c1)OCO2,98,·,·,·
CC1OC(OCC2OC(O[C@H]3CC[C@@]4(C)C(CC[C@@]5(C)C6=C(CCC45)C4CC(C)(C)CC[C@]4(C(=O)OC4OC(CO)C(O)C(O)C4O)CC6)C3(C)C)C(O)C(O)C2O)C(O)C(O)C1O (stereo partly specified),·,–,–,–
Cc1ccc(OCC(=O)Nc2ccccc2C(=O)Nc2ccccc2)c(Br)c1,–,–,–,–
CC(=O)O[C@@H]1C[C@@H](C)[C@](O)(CCC2=CC(=O)OC2)[C@@]2(C)CCCC(C)(C)C12 (stereo partly specified),104.4,–,·,·
Cc1cccc(OCC(=O)Nc2ccccc2CO)c1C,–,–,69,–
C=CS(=O)(=O)c1ccc(OC)c(N)c1,120,–,·,·
COc1ccc(NC(=O)Nc2ccc3c(c2)C(=O)N([C@H](C)CO)C[C@H](C)[C@H](CN(C)C(=O)Nc2cccc4ccccc24)O3)cc1,–,·,·,·
COc1ccc(C(=O)NC(CC(=O)O)c2ccc(Cl)cc2)cc1 (stereo unspecified),–,–,–,–
SMILES,NOMO-1 viab,STK33 inh,mut p53 react,ID4 SMM
C[C@@H]1CCCCO[C@@H](CN(C)C(=O)c2ccccc2)[C@@H](C)CN([C@H](C)CO)C(=O)c2cc(NS(=O)(=O)c3ccc(Cl)cc3)ccc2O1,–,–,·,·
CC(C)C#Cc1ccc2c(c1)O[C@H](CN(C)C(=O)c1ccccc1)[C@@H](C)CN([C@H](C)CO)S2(=O)=O,·,·,–,·
C[C@H](CO)N1C[C@H](C)[C@H](CN(C)S(=O)(=O)c2ccc(Cl)cc2)Oc2ccc(NC(=O)NC3CCCCC3)cc2CC1=O,119,–,–,–
CC(=O)OC[C@]12[C@H](OC(C)=O)[C@H](OC(C)=O)[C@@H]3[C@@H](OC(C)=O)[C@@]14O[C@@]3(C)COC(=O)c1ncccc1CC[C@H](C)C(=O)O[C@@H]([C@H](O)[C@@H]2OC(=O)c1ccccc1)[C@]4(C)O,117.1,–,·,·
C[C@@H]1CCCCO[C@H](CN(C)C(=O)c2ccccc2)[C@H](C)CN([C@@H](C)CO)C(=O)c2cc(NS(=O)(=O)c3ccc(Cl)cc3)ccc2O1,·,·,–,·
CCOC(=O)c1c(NC(=O)c2ccccc2[N+](=O)[O-])sc2c1CCCCCC2,·,–,–,–
O=C(O)CCCc1c[nH]c2ccccc12,·,–,–,+
C[C@H](CO)N1C[C@H](C)[C@H](CN(C)Cc2ccncc2)Oc2ccc(NC(=O)Nc3ccc(C(F)(F)F)cc3)cc2CC1=O,126,–,–,–
Cc1ccc(N(CC(=O)Nc2c(C)n(C)n(-c3ccccc3)c2=O)S(C)(=O)=O)cc1Cl,–,–,–,+
Cc1sc(N)nc1C12CC3CC(CC(C3)C1)C2,105,·,·,·
CC(C)(C)c1ccc(OC(=O)CCN2C(=O)C3C4C=CC(C5CC45)C3C2=O)cc1 (stereo unspecified),–,–,–,–
C[C@@H]1CN([C@@H](C)CO)C(=O)c2cccc(NS(C)(=O)=O)c2O[C@H]1CN(C)Cc1ccccc1,–,·,–,–
COc1cccc(C(=O)NC(c2ccc(C)cc2)c2cc(Cl)c3cccnc3c2O)c1 (stereo unspecified),121,–,–,–
COc1cccc(C(=O)NC(c2ccc(Cl)cc2)c2c(O)ccc3ccccc23)c1 (stereo unspecified),108,–,–,–
COc1ccc(OC)c(-n2c(=S)[nH]c3cc(C(=O)N4CCC(C(N)=O)CC4)ccc3c2=O)c1,–,–,·,·
Cc1noc(C)c1NC(=O)N(C)C[C@@H]1OCCCC[C@@H](C)Oc2ccc(NS(=O)(=O)c3cccs3)cc2C(=O)N([C@H](C)CO)C[C@H]1C,·,·,–,+
COc1ccc(CN(C)C[C@@H]2Oc3ccc(NS(=O)(=O)c4ccc(Cl)cc4)cc3CC(=O)N([C@@H](C)CO)C[C@@H]2C)cc1,–,–,–,–
C[C@@H]1CN([C@H](C)CO)C(=O)c2cc(NS(=O)(=O)c3ccc(F)cc3)ccc2O[C@@H]1CN(C)Cc1ccc(C(F)(F)F)cc1,112,·,·,·
Cc1noc(C)c1NC(=O)N(C)C[C@@H]1OCCCC[C@H](C)Oc2ccc(NS(=O)(=O)c3cn(C)cn3)cc2C(=O)N([C@@H](C)CO)C[C@H]1C,·,·,–,–
Cn1c(SCC(=O)Nc2sc3c(c2C#N)CCCC3)nnc1-c1ccccc1,–,–,–,–
C[C@H](CO)N1C[C@H](C)[C@H](CN(C)Cc2ccccc2)Oc2ccc(NC(=O)Cc3cn(C)c4ccccc34)cc2C1=O,–,–,·,·
CC(=O)Nc1ccc(C(=O)CSc2nc(-c3ccccc3)cs2)cc1,–,–,88,–
